In PubChem BioAssay AID1159580 (chemical genetic matrix, 2015):
In all, about 5,500 compounds went through this assay and about 2,000 (36%) were called active. About 18% were inconclusive and are not listed. Rule as the data show it: active = normalized growth mostly below about 0.91 (no sharp cut-off); inconclusive = no clear call, values can overlap the other calls; inactive = mostly above about 0.92. The list shows a part of the results.

Assay: chemical genetic growth profiling, strain panel (AID 1159580);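 also: tested at 20 µM; growth read once vehicle control cultures reached saturation at 30 °C; 1 = growth at the plate median or of vehicle wells; lower values mean less growth of the strain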
Details: growth OD

Measured: normalized growth

CC1CCc2cc(F)cc3c(=O)c(C(=O)O)cn1c23 (configuration not stated)
inactive: S. cerevisiae deletion strains, locus YJR075W, strain HOC1, stronger effect = lower value 0.967 | S. cerevisiae deletion strains, locus YKL009W, strain mrt4, stronger effect = lower value 0.957 | S. cerevisiae deletion strains, locus YKL068W, stronger effect = lower value 0.985 | S. cerevisiae deletion strains, locus YKL085W, strain MDH1 (second series), stronger effect = lower value 0.974 | S. cerevisiae deletion strains, locus YKL085W, strain MDH1, stronger effect = lower value 0.974 | S. cerevisiae deletion strains, locus YKL160W, strain elf1, stronger effect = lower value 0.971 | S. cerevisiae deletion strains, locus YKL190W, strain CNB1, stronger effect = lower value 0.991 | S. cerevisiae deletion strains, locus YKR001C, strain vps1, stronger effect = lower value 0.998 | S. cerevisiae deletion strains, locus YKR026C, strain gcn3, stronger effect = lower value 0.989 | S. cerevisiae deletion strains, locus YKR091W, strain srl3, stronger effect = lower value 0.994 | S. cerevisiae deletion strains, locus YLL001W, strain dnm1, stronger effect = lower value 0.966 | S. cerevisiae deletion strains, locus YLL026W, stronger effect = lower value 0.995 | S. cerevisiae deletion strains, locus YLL041C, strain sdh2, stronger effect = lower value 0.989 | S. cerevisiae deletion strains, locus YLR027C, strain aat2, stronger effect = lower value 0.988 | S. cerevisiae deletion strains, locus YLR039C, strain RIC1, stronger effect = lower value 0.892 | S. cerevisiae deletion strains, locus YLR058C, strain SHM2, stronger effect = lower value 0.983 | S. cerevisiae deletion strains, locus YLR102C, strain apc9, stronger effect = lower value 0.982 | S. cerevisiae deletion strains, locus YLR113W, strain HOG1, stronger effect = lower value 0.955 | S. cerevisiae deletion strains, locus YLR221C, strain rsa3, stronger effect = lower value 0.973 | S. cerevisiae deletion strains, locus YLR258W, strain gsy2, stronger effect = lower value 0.982 | S. cerevisiae deletion strains, locus YLR262C, strain YPT6 (second series), stronger effect = lower value 0.952 | S. cerevisiae deletion strains, locus YLR262C, strain YPT6, stronger effect = lower value 0.867 | S. cerevisiae deletion strains, locus YLR268W, strain sec22, stronger effect = lower value 0.894 | S. cerevisiae deletion strains, locus YLR320W, strain mms22, stronger effect = lower value 0.972 | S. cerevisiae deletion strains, locus YLR330W, strain CHS5, stronger effect = lower value 1.01 | S. cerevisiae deletion strains, locus YLR342W, strain FKS1 (second series), stronger effect = lower value 0.978 | S. cerevisiae deletion strains, locus YLR342W, strain FKS1, stronger effect = lower value 0.978 | S. cerevisiae deletion strains, locus YLR357W, strain rsc2, stronger effect = lower value 0.923 | S. cerevisiae deletion strains, locus YLR370C, strain arc18, stronger effect = lower value 0.991 | S. cerevisiae deletion strains, locus YLR371W, strain rom2, stronger effect = lower value 0.965 | S. cerevisiae deletion strains, locus YLR384C, strain iki3, stronger effect = lower value 0.985 | S. cerevisiae deletion strains, locus YLR418C, strain cdc73, stronger effect = lower value 0.96 | S. cerevisiae deletion strains, locus YML016C, strain PPZ1, stronger effect = lower value 0.986 | S. cerevisiae deletion strains, locus YML032C, strain rad52, stronger effect = lower value 0.95 | S. cerevisiae deletion strains, locus YML120C, strain ndi1, stronger effect = lower value 0.975 | S. cerevisiae deletion strains, locus YML124C, strain tub3, stronger effect = lower value 0.994 | S. cerevisiae deletion strains, locus YMR058W, strain fet3, stronger effect = lower value 0.998 | S. cerevisiae deletion strains, locus YMR078C, strain ctf18, stronger effect = lower value 0.961 | S. cerevisiae deletion strains, locus YMR125W, strain sto1, stronger effect = lower value 0.978 | S. cerevisiae deletion strains, locus YMR129W, stronger effect = lower value 0.992 | S. cerevisiae deletion strains, locus YMR205C, strain PFK2, stronger effect = lower value 0.968 | S. cerevisiae deletion strains, locus YMR223W, strain ubp8, stronger effect = lower value 0.992 | S. cerevisiae deletion strains, locus YMR231W, strain pep5, stronger effect = lower value 0.991 | S. cerevisiae deletion strains, locus YMR263W, strain SAP30, stronger effect = lower value 0.964 | S. cerevisiae deletion strains, locus YMR307W, strain GAS1, stronger effect = lower value 1.02 | S. cerevisiae deletion strains, locus YNL067W, strain RPL9B, stronger effect = lower value 0.962 | S. cerevisiae deletion strains, locus YNL071W, strain lat1, stronger effect = lower value 0.998 | S. cerevisiae deletion strains, locus YNL128W, strain TEP1, stronger effect = lower value 0.976 | S. cerevisiae deletion strains, locus YNL153C, strain GIM3, stronger effect = lower value 0.972 | S. cerevisiae deletion strains, locus YNL183C, strain NPR1, stronger effect = lower value 0.904 | S. cerevisiae deletion strains, locus YNL209W, strain ssb2, stronger effect = lower value 0.996 | S. cerevisiae deletion strains, locus YNL233W, strain BNI4, stronger effect = lower value 0.968 | S. cerevisiae deletion strains, locus YNL248C, strain rpa49, stronger effect = lower value 0.971 | S. cerevisiae deletion strains, locus YNL250W, strain rad50, stronger effect = lower value 0.973 | S. cerevisiae deletion strains, locus YNL271C, strain bni1, stronger effect = lower value 0.962 | S. cerevisiae deletion strains, locus YNL298W, strain CLA4, stronger effect = lower value 0.957 | S. cerevisiae deletion strains, locus YNL307C, strain MCK1, stronger effect = lower value 0.983 | S. cerevisiae deletion strains, locus YNL322C, strain KRE1 (second series), stronger effect = lower value 0.995 | S. cerevisiae deletion strains, locus YNL322C, strain KRE1, stronger effect = lower value 0.986 | S. cerevisiae deletion strains, locus YNR049C, strain mso1, stronger effect = lower value 0.987 | S. cerevisiae deletion strains, locus YNR052C, strain pop2, stronger effect = lower value 0.96 | S. cerevisiae deletion strains, locus YOL006C, strain TOP1, stronger effect = lower value 0.947 | S. cerevisiae deletion strains, locus YOL012C, strain htz1 0.784 | S. cerevisiae deletion strains, locus YOL147C, strain pex11, stronger effect = lower value 0.973 | S. cerevisiae deletion strains, locus YOR001W, strain rrp6, stronger effect = lower value 0.968 | S. cerevisiae deletion strains, locus YOR061W, strain CKA2, stronger effect = lower value 0.984 | S. cerevisiae deletion strains, locus YOR069W, strain VPS5, stronger effect = lower value 0.977 | S. cerevisiae deletion strains, locus YOR070C, strain gyp1, stronger effect = lower value 0.99 | S. cerevisiae deletion strains, locus YOR080W, strain dia2, stronger effect = lower value 0.992 | S. cerevisiae deletion strains, locus YOR083W, strain WHI5, stronger effect = lower value 0.969 | S. cerevisiae deletion strains, locus YOR106W, strain vam3, stronger effect = lower value 0.947 | S. cerevisiae deletion strains, locus YOR136W, strain idh2, stronger effect = lower value 0.98 | S. cerevisiae deletion strains, locus YOR144C, strain elg1, stronger effect = lower value 0.975 | S. cerevisiae deletion strains, locus YOR184W, strain ser1, stronger effect = lower value 0.959 | S. cerevisiae deletion strains, locus YOR231W, strain MKK1, stronger effect = lower value 0.982 | S. cerevisiae deletion strains, locus YOR265W, strain rbl2, stronger effect = lower value 0.982 | S. cerevisiae deletion strains, locus YOR270C, strain vph1, stronger effect = lower value 0.959 | S. cerevisiae deletion strains, locus YOR290C, strain snf2, stronger effect = lower value 0.955 | S. cerevisiae deletion strains, locus YOR316C, strain cot1, stronger effect = lower value 0.97 | S. cerevisiae deletion strains, locus YPL051W, strain arl3, stronger effect = lower value 0.984 | S. cerevisiae deletion strains, locus YPL055C, strain LGE1, stronger effect = lower value 0.985 | S. cerevisiae deletion strains, locus YPL078C, strain atp4, stronger effect = lower value 0.976 | S. cerevisiae deletion strains, locus YPL106C, strain sse1, stronger effect = lower value 0.963 | S. cerevisiae deletion strains, locus YPL240C, strain hsp82, stronger effect = lower value 0.974 | S. cerevisiae deletion strains, locus YPL241C, strain CIN2, stronger effect = lower value 0.997 | S. cerevisiae deletion strains, locus YPL256C, strain CLN2, stronger effect = lower value 0.974 | S. cerevisiae deletion strains, locus YPR119W, strain clb2, stronger effect = lower value 0.973 | S. cerevisiae deletion strains, locus YPR141C, strain kar3, stronger effect = lower value 0.961 | S. cerevisiae deletion strains, locus YPR163C, strain tif3, stronger effect = lower value 0.974 | S. cerevisiae deletion strains, locus YPR167C, strain met16, stronger effect = lower value 0.97 | S. cerevisiae deletion strains, strain wtn01, stronger effect = lower value 0.95 | S. cerevisiae strains, strain wild type, stronger effect = lower value 0.987
